Experimental findings from PubChem BioAssay (NCATS) are described below.

“And” between values parts separate entries of the source, which are not always exact repeats. Identical values can stand only once. Inconclusive results are not listed. Some structures have more than one record in an assay (separate samples or runs), and their calls can disagree. The source made the active and inactive calls. Calls follow the shape of the dose curve; as a rule, active = well fitted inhibition curve with a large enough effect; inconclusive = small, poorly fitted or top-dose-only effect; inactive = no such curve, though single readings can be large or run the other way.
% is scaled to controls: 0 for no effect and ±100 for the full control effect; potency is read from the fitted curve at half-maximal effect.

A short description of this test: Primary qHTS for inhibitors of nuclear receptor binding SET domain protein 2 (NSD2) in an RCH-ACV wild type WT cells (2C) (AID 1645877). Also: nearly all actives have a fitted effect of over 70% in size. The settings on record: RCH-ACV (leukaemia line) NSD2 WT (2C) viability, CellTiter-Glo, 72 h; series mostly up to 44.9 µM; activity change, negative = cell killing: at the top concentration. (In general: In qHTS, concentration-response curves come from the screen itself.)
For the compound `Nc1ccc(S(=O)(=O)Nc2ccnn2-c2ccccc2)cc1`, the “outcome” value is “inactive [at 17.3 µM]”.
As to `Cc1oncc1C(=O)Nc1ccc(C(F)(F)F)cc1`, the Potency was 10.6 µM (active) and 14.8 µM (active).
Take `COc1ccc(CCN2CCN(CCCc3ccccc3)CC2)cc1OC`: the “activity change, negative = cell killing” value was -12.7% (inactive).
Take `CN(C)c1ccc(Nc2nc(N)n(C(=O)c3c(F)cccc3F)n2)cc1`: the Potency was 0.833 µM (active).
For `CCC(C)(C)C(=O)O[C@H]1C[C@@H](C)C=C2C=C[C@H](C)[C@H](CC[C@@H]3C[C@@H](O)CC(=O)O3)[C@H]21`, the Potency was 8.33 µM (active).
As to `CC(C)c1onc(-c2c(Cl)cccc2Cl)c1COc1ccc(/C=C/c2cccc(C(=O)O)c2)c(Cl)c1`, the “activity change, negative = cell killing” value was -5.27% (inactive).
As to `Cc1cc([C@@H](C)Nc2ccccc2C(=O)O)c2nc(N3CCOCC3)cc(=O)n2c1`, the Potency was 2.51 µM (active) and 1.66 µM (active).
Consider `CN([C@@H](Cc1ccc(OS(=O)(=O)c2cccc3cnccc23)cc1)C(=O)N1CCN(c2ccccc2)CC1)S(=O)(=O)c1cccc2cnccc12`, for which the activity change, negative = cell killing was 9.55% [at 4.96 µM] (inactive).
For the compound `O=NN(CCCl)C(=O)NCCCl`, the “activity change, negative = cell killing” value is -3.95% (inactive).
For the compound `Cc1cc2c(C(C)C)c(O)c(O)c(C=O)c2c(O)c1-c1c(C)cc2c(C(C)C)c(O)c(O)c(C=O)c2c1O`, the Potency was 9.34 µM (active).
For the compound `COc1cc(Oc2ccnc3cc(OC)c(OC)cc23)ccc1NC(=O)NC(C)c1nccs1` (centres undefined), the Potency entry was “inactive and 8.33 µM (active)”.
`CC(C[N+](C)(C)C)OC(N)=O` (centres undefined): the Potency result was “inactive”.
As to `Cc1ccnc(NS(=O)(=O)c2ccc(NC(=O)Nc3ccc(S(=O)(=O)Nc4nccc(C)n4)cc3)cc2)n1`, the “activity change, negative = cell killing” value was -3.6% (inactive).
Take `CCn1c(-c2nonc2N)nc2cnc(Oc3cccc(NC(=O)c4ccc(OCCN5CCOCC5)cc4)c3)cc21`: the Potency was 326 nM (active) and 417 nM (active).
Take `O=C1CCCC2=C1C(c1[nH]ncc1Cl)N=C(Nc1nc3ccccc3o1)N2` (centres undefined): the “activity change, negative = cell killing” value was -13.8% (inactive).
Regarding `OC(CN1CCC(Cc2ccc(F)cc2)CC1)c1ccc(Cl)cc1` (centres undefined), the “activity change, negative = cell killing” value is -16% (inactive).
On the same count and under the same terms, to `CC(c1cc2ccccc2s1)N(O)C(N)=O` (centres undefined) belongs -89.9% (inactive); to `NC(=O)c1cnccn1`, 5.15% (inactive).
`Cn1cnc([N+](=O)[O-])c1Sc1ncnc2nc[nH]c12`: the Potency is 1.35 µM (active) and 944 nM (active) and 3.72 µM (active).
